Measured values taken from PubChem BioAssay AID1626 (SRMLSC, 2009).
About 2,000 (0.91%) of roughly 220,000 compounds were called active. Not shown: some 2% with an inconclusive outcome. Not all results are given here. Entries with a potency or affinity are not part of this list. A number with no mark means an inactive call. Cut-off read from the data, not from the text of the source: inconclusive = inhibition above about 80% without an active follow-up result; inactive = below that; test concentration not stated here.

Assay: M. tuberculosis H37Rv growth inhibitors, H37Rv strain (AID 1626);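 note: bacteria incubated seven days before Alamar blue readout; 0% = bacteria only wells and 100% = bacteria with antibiotic wells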
Details: hits give high values, concentration not given here

Row | SMILES | inhibition [%]
1 | c1ccc2c(Nc3ccc4c(c3)OCCO4)c3c(nc2c1)CCC3 | 21.9
2 | Cc1ccc2nc3c(c(Nc4ccc5c(c4)OCCO5)c2c1)CCC3 | 59.8
3 | N#Cc1c(SCC(N)=O)nsc1SCc1ccc(Cl)cc1 | -0.48
4 | CSc1snc(SCC(N)=O)c1C#N | -4.47
5 | C/C=C/C(=O)OCC(=O)Nc1cccc(Br)c1 | -3.94
6 | COc1ccc(NC(=O)C(C)Sc2nnc3c4c(nc(-c5ccc(OC)cc5)n23)CC(C)(C)OC4)cc1 (stereo unspecified) | 4.37
7 | CC(C)CNC(=S)N1CCN(Cc2ccc3c(c2)OCO3)CC1 | -8.68
8 | CCOC(=O)c1ccc(NC(=O)CNC(=O)c2ccccc2)cc1 | 0.26
9 | CCC1C(=O)N=C(SCC(=O)Nc2ccc(C(=O)OC)cc2)NC1=O (stereo unspecified) | 8.73
10 | CCC1C(=O)N=C(SCC(=O)Nc2ccccc2)NC1=O (stereo unspecified) | -8
11 | COc1ccc(NC(=O)c2cc3ccccc3o2)cc1 | 8.56
12 | CCC(=O)Nc1ccc(NC(=O)c2cc3ccccc3o2)cc1 | 8.98
13 | CCOC(=O)c1ccc(NC(=O)Nc2ccc(F)cc2)cc1 | -14.9
14 | Cc1ccc(NC(=O)c2cc3c(s2)CCCC3)cc1 | -5.85
15 | COc1ccccc1NC(=O)c1ccc(NC(=O)c2cc3c(s2)CCC3)cc1 | 0.63
16 | COc1cccc(/C=N/NC(=O)CN(CCc2ccccc2)S(=O)(=O)c2ccc(NC(C)=O)cc2)c1 | 0.86
17 | COc1ccc(/C=N/NC(=O)c2cccnc2)cc1CN1CCc2cc(OC)c(OC)cc2C1C (stereo unspecified) | 1.27
18 | Cc1cc(C)n2nc(C(=O)OCC(=O)c3cc(C)n(CC4CCCO4)c3C)nc2n1 (stereo unspecified) | -11.1
19 | CC(=O)c1ccc(NC(=O)N2C3CCC2CC(O)(c2cccnc2)C3)cc1 (stereo unspecified) | -0.55
20 | CCOC(=O)c1ccc(-c2ccc(/C=N/NC(=O)CN(c3ccccc3Cl)S(C)(=O)=O)o2)cc1 | 6.39
21 | NNC(=O)c1cnn(-c2ccccc2)c1-n1cccc1 | -3.69
22 | Cc1ccc(NC(=O)C(=O)NCc2ccc(/C=C(/C#N)C(=O)NCc3cccnc3)o2)cc1C | 0.05
23 | CCOC(=O)N1CCN(C(=O)CSCC(=O)N=c2sc3ccccc3n2C)CC1 | -1.11
24 | CCOC(=O)c1ccc(NCc2nc3ccccc3n2C)cc1 | 51.7
25 | CC1CCC/C(=C\Nc2ccc(O)cc2)C1=O (stereo unspecified) | -13
26 | CCOC(=O)c1ccc(NC(=O)c2cc(F)c(F)cc2Cl)cc1 | 2.44

Row | SMILES | inhibition [%]
27 | CCOC(=O)c1ccc(NC(=O)Nc2ccc(Cl)cn2)cc1 | -5.47
28 | CC1CCC/C(=C\Nc2ccc(C(=O)O)cc2)C1=O (stereo unspecified) | -6.3
29 | CCCOC(=O)c1ccc(NC(=O)CC(C)(C)C)cc1 | -1.14
30 | CCOC(=O)Cc1nc2ccccc2[nH]1 | -10.4
31 | CCOC(=O)c1ccc(NC(=O)COC)cc1 | 79.3
32 | Cc1ccc(Nc2nc(C(=O)N3CCC(C(=O)N4CCN(C)CC4)CC3)cs2)cc1 | -9.19
33 | O=C(NCC1CCCO1)c1sc2cc(Cl)ccc2c1Cl (stereo unspecified) | 10.4
34 | CCN1CCN(C(=O)c2nn(-c3ccc(C)cc3)c(=O)c3c2c2ccccc2n3C)CC1 | 1.02
35 | CC(=O)c1c(C)[nH]c(C(=O)CSc2nnc(-c3ccccc3)n2Cc2ccc3c(c2)OCO3)c1C | 0.21
36 | CN1CCC(N2CCN(c3cccc(C(F)(F)F)c3)CC2)CC1 | -9.94
37 | S=c1[nH]nc(Cc2ccccc2)n1-c1ccc(Cl)cc1 | -10.8
38 | NNc1nc2ccc(Cl)cc2s1 | 52.6
39 | Cn1c(=O)c2c(nc(N/N=C/c3cccs3)n2Cc2ccccc2)n(C)c1=O | 3.67
40 | CCOC(=O)c1ccc(NC(=O)CCC(=O)OC)cc1 | 72.2
41 | CCOC(=O)c1ccc(NC(=O)COc2ccccc2CNCCO)cc1 | 91.9
42 | CCOC(=O)c1ccc(NC(=O)COc2ccccc2CNC2CCCC2)cc1 | 11.1
43 | CCCOC(=O)c1ccc(NC(=O)C(CC)CC)cc1 | 0.89
44 | O=c1[nH]c(Nc2ccccc2)cc2ccccc12 | -8.22
45 | CCOC(=O)c1ccc(NC(=O)C2CCN(S(=O)(=O)CC)CC2)cc1 | 51.8
46 | O=c1[nH]c(Nc2ccc(F)cc2)cc2ccccc12 | 3.27
47 | CCOC(=O)c1ccc(NC(=O)CNC(=O)C2CCCCC2)cc1 | -1.48
48 | COc1ccccc1NC(=O)CCC(=O)N/N=C(/C)c1ccc(C)cc1 | 0.52
49 | O=C(N/N=C/c1ccccn1)C(=O)N1CCCCCC1 | -1.83
50 | O=C(CSc1ncccn1)N1CCCc2ccccc21 | -8.67
51 | CCCCN(C(=O)c1c(C)[nH]c(C(=O)OCC)c1C)c1ccccc1 | -3.19
52 | COc1ccc(-n2c(=O)c3ccccc3n(CC(=O)c3ccccc3)c2=O)cc1OC | -3.99

Row | SMILES | inhibition [%]
53 | C/C(=N\NC(=O)C1CC1(C)c1ccccc1)c1ccco1 (stereo unspecified) | 5.62
54 | Cn1ncc(C#N)c1NC(=O)c1nn2cccnc2c1Cl | 6.92
55 | Cc1ccc(C(=O)OCC(=O)NCC(F)(F)F)cc1C | 9.6
56 | O=C(CC1C(=O)NCCN1CC1CCCCC1)NCCc1ccc(F)cc1 (stereo unspecified) | -4.2
57 | CCOC(=O)Cc1ccc(NC(=O)c2ccccc2Br)cc1 | 7.37
58 | CCOC(=O)c1ccc(NC(=O)CNC(=O)C23CC4CC(CC(C4)C2)C3)cc1 | -2.81
59 | COC(=O)Cc1ccc(NC(=O)c2ccc(C(C)(C)C)cc2)cc1 | 6.95
60 | Cc1ccc(C)c(NC(=O)Cc2coc3cc4c(cc23)CCC4)c1 | 9.72
61 | CCOC(=O)c1ccc(NS(C)(=O)=O)cc1 | -0.25
62 | CCOC(=O)c1ccc(NC(=O)CN2C(=O)CNC2=O)cc1 | -6.17
63 | CC(=O)c1cccc(NC(=O)Cc2coc3cc4c(cc23)CCC4)c1 | 6.34
64 | CCOC(=O)c1ccc(NC(=O)CN2C(=O)CCC2=O)cc1 | -7.66
65 | O=S(=O)(Cc1ccccc1)Cc1cnc(Cl)s1 | 4.1
66 | CCCOCCc1nnc(N)s1 | 1.89
67 | Cc1cccc(OCCSc2cc(C)nc(N)n2)c1 | 6.69
68 | COc1ccc(/C=C/C(=O)c2ccncc2)c2ccccc12 | 76
69 | Cc1[nH]c2ccccc2c1/C=C/C(=O)c1ccncc1 | 6.67
70 | O=C(/C=C/c1ccc2c(c1)OCO2)Nc1cccnc1 | 8.75
71 | CCCCN(CCNP(=O)(OCC)OCC)CP(=O)(OCC)OCC | -3.59
72 | Nc1nc2ccc(O)cc2s1 | -4.72
73 | COc1ccc2nc(N)sc2c1 | 42
74 | O=C(O)CSC1=NC(=Nc2cccc(Cl)c2)C2(CCCCC2)N1c1ccccc1 | 5.37
75 | O=C(NC1CC1)C1=C[C@@H](c2ccccc2)C[C@@H](OCc2ccc(CO)cc2)O1 | -10.6
76 | COc1ccccc1N1CCN(c2nc3ccccn3c(=O)c2C=O)CC1 | -13.2
77 | N#Cc1nc(-c2cccs2)oc1NCc1ccccc1 | 6.94
78 | C=CCNc1oc(-c2cccs2)nc1C#N | -10.7

Row | SMILES | inhibition [%]
79 | CCOC(=O)C1(Cc2ccccc2)CCN(Cc2ccc(COC)o2)CC1 | 8.15
80 | Cc1cccc(NC(=O)CSc2nnc(-c3ccncc3)n2C)c1 | -2.48
81 | COC(=O)c1ccc(N)c(N=CC2=C(O)CC(C)(C)CC2=O)c1 | 99.2
82 | CCSC1=C(C#N)C(c2cccs2)C(C(=O)OC)=C(C)N1 (stereo unspecified) | -5.12
83 | CCOCCSC1=C(C#N)C(c2cccs2)C(C(C)=O)=C(C)N1 (stereo unspecified) | -2.87
84 | Cc1nc2cc(NC(=O)CCS(=O)(=O)c3ccccc3)ccc2s1 | -0.27
85 | Nc1ncnc(Oc2ccccc2F)c1[N+](=O)[O-] | 7.09
86 | Cc1ccccc1Oc1ncnc(N)c1[N+](=O)[O-] | -1.2
87 | COc1ccc(NC(=O)C(=O)NCCN2CCN(C(=O)c3ccco3)CC2)cc1 | 4.1
88 | O=C(COc1ccccc1)Nc1cccc(-c2nc3cc4ccccc4cc3[nH]2)c1 | 55.3
89 | O=C(Cc1cccs1)Nc1ccc(-c2nc3ccccc3[nH]2)cc1 | 1.13
90 | CC(=O)c1ccc(NC(=O)N2CCN(c3ccc(C)cc3)C(C)C2)cc1 (stereo unspecified) | 0.07
91 | O=C(Nc1cccc([N+](=O)[O-])c1)N1CCN(c2ccccc2)CC1 | -7.11
92 | Cc1ccc(NC(=S)NCc2ccccc2)cc1S(=O)(=O)N1CCCCC1 | -3.09
93 | Cc1cc2c(ncn2Cc2ccccc2)c(N)c1C | 1.64
94 | CCCn1cnc2c(N)c(C)c(C)cc21 | -8.86
95 | N#C/C(=N\Nc1c(Cl)cccc1Cl)C(=O)NN | 0.65
96 | O=[N+]([O-])c1cc(/C=N\Nc2nc(-c3ccccc3)cs2)ccc1O | -2.52
97 | O=C(Nc1ccccc1Cl)Oc1ccc(Cl)cc1Cl | -3.15
98 | O=C(Nc1ccccc1Cl)Nc1ccccc1Cl | -9.3
99 | Cn1c(NC(=O)C2CC2)cc(=O)n(C)c1=O | 5.07
100 | O=c1oc(/C=C/c2ccccc2)nc2sc3c(c12)CCC3 | -3.48
101 | CCn1c(/C=C/c2ccccc2)nc2ccccc2c1=O | 0.15
